Assays:
Experiment in all cases: PBM binding z-score (relative to random genomic background probes); higher = stronger binding; sequences stand for … in GC…GCGATTGACAGCGTAGAATGAAGG
[1] = test system: RARb homodimer (NR concentration 270 nM)
In short: (§1)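 Binding z-scores take random background probes as their reference. They come from custom Agilent 4×180K protein-binding microarrays incubated 1 h with ligand-free nuclear receptor dimers, with antibodies against each partner (one per run) detecting binding. Scanned fluorescence was regression-normalized.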

[2] = test system: RARg:RXRa (NR concentration 270 nM, RXRa partner concentration 90 nM)
In short: as §1

[3] = test system: RARg homodimer (NR concentration 270 nM)
In short: as §1

[4] = test system: RXRa DBDmut IVT, anti-RXR (DBD mutation: RXRa K156A/R161A, NR concentration 90 nM)
In short: as §1

[5] = test system: RXRa homodimer (NR concentration 180 nM)
In short: as §1

[6] = test system: THRa:RXRa (NR concentration 90 nM, RXRa partner concentration 90 nM)
In short: as §1

[7] = test system: THRa homodimer (NR concentration 90 nM)
In short: as §1

[8] = test system: VDR:RXRa (NR concentration 270 nM, RXRa partner concentration 90 nM)
In short: as §1

[9] = test system: VDR homodimer (NR concentration 270 nM)
In short: as §1

| Sequence | PBM binding z-score [1] | PBM binding z-score [2] | PBM binding z-score [3] | PBM binding z-score [4] | PBM binding z-score [5] | PBM binding z-score [6] | PBM binding z-score [7] | PBM binding z-score [8] | PBM binding z-score [9] |
| --- | --- | --- | --- | --- | --- | --- | --- | --- | --- |
| ATATGTAGGTTAAGGGTCCTTCAGGTTGGTTCGC | 1.37 | 1.03 | 1.09 | 0.575 | 1.59 | 1.15 | 0.749 | 1.67 | 1.01 |
| CATACAAGGTCAGCTAGGCCAGAGTAGGGACGGC | 3.83 | 5.19 | 5.79 | 2.04 | 4.4 | 3.54 | 1.97 | 3.81 | 1.65 |
| CAAACTAGGTCACCGGAATGTCAAAGTCCGCATG | 4.04 | 5.43 | 5.46 | 1.81 | 3.7 | 3.71 | 2.04 | 3.06 | 0.883 |
| AGAATGAGGTTATACGTAGCTCAGGGAAGAAAGT | 0.301 | 1.29 | 0.944 | 1.7 | 1.86 | 1.81 | 0.226 | 1.2 | 0.643 |
| CGAACGAGGGCATGAGTTGATAGCTAATGCCGAT | 0.599 | 1.51 | 1.52 | 2.15 | 0.984 | 1.25 | -0.207 | 1.37 | 1.67 |
| CTCGAACGGTCGTGCTCAGGTGAGTATACCAAAC | 0.628 | 0.435 | 0.489 | 0.177 | -0.088 | 1.4 | 0.536 | -0.344 | -0.528 |
| CCGAGCAGGCCAGGGTCACTCAAGCATTTCGCTT | 2.91 | 3.13 | 2.66 | 0.694 | 3.6 | 2.91 | 1.02 | 2.6 | 1.31 |
| GGAACGAGGGTAAGTTGATAGCAGAGTTTGATGG | 0.494 | 0.154 | 0.437 | 0.818 | 0.178 | 0.12 | -0.196 | -0.217 | 0.755 |
| GATACAGAGTCAAGGCCAGAGTACGCGTATTGAT | 0.0594 | 0.0796 | 0.345 | -0.102 | 0.116 | 0.0889 | -0.438 | -0.36 | -0.0653 |
| TCGAGTAGGCTACCAATGGGGCATTCAGCTTTCT | -0.245 | -0.505 | -0.706 | -0.0858 | -0.356 | -0.828 | -0.931 | -0.442 | -0.898 |
| GGAACGACGGCATTCGAGTTGATAGCATGGCGAT | -1.09 | -0.451 | -0.127 | -0.144 | -0.39 | -0.124 | -1.19 | -0.42 | -0.259 |
| GGAACGAGGACAAAGTTGATAGCATCTGTCGACG | 0.33 | 0.769 | 1.2 | 1.23 | 0.361 | 2.36 | 0.861 | -0.104 | 0.141 |
| ACTTACGGGTCAACGATGTTATAGCACGCGTATA | 3.01 | 5.25 | 5 | 2.19 | 5.56 | 2.76 | 0.387 | 4.93 | 1.21 |
| AGAATGAGCTTACCAAAGATCAGGGAAACGCTTG | -0.958 | -0.0102 | -0.129 | -0.777 | 0.323 | -0.369 | -0.963 | -0.591 | -0.938 |
| ACTTACGAGTCAACGAGGTTATAGCACGCGTATA | 0.874 | 1.07 | 0.785 | 0.637 | 1.59 | 2.04 | 0.474 | 4.89 | 0.877 |
| TTACCACGGTGAAAGGTCGTTGATGCACGCCTTG | 1.77 | 2.34 | 1.01 | 0.51 | 3.04 | 1.69 | 0.129 | 1.99 | 1.53 |
| CCTTACGGGTCAAGGTTACAGCACGGGTGGTACG | 3.8 | 5.07 | 4.96 | 0.498 | 5.42 | 3.38 | 1.09 | 3.34 | 1.19 |
| GCTAGCTGGTCAGTAAAAGGTCACACACCGGTCG | 4.99 | 5.88 | 4.93 | 0.376 | 5.62 | 3.34 | 1.36 | 3.52 | 1.37 |
| GCTGCTAGGTCAGGTTGCTCAGCTAACGGGTACG | 2.14 | 2.32 | 2.99 | 0.623 | 0.855 | 1.49 | 0.194 | 0.0611 | 0.297 |
| TAGCCTAGGTCTTGGGCCAGTATACCACGCGAAC | 0.192 | -0.191 | -0.198 | -0.835 | -0.0837 | 0.0232 | 0.0319 | -0.455 | -0.506 |
| TCGAGTAGGTTAGGGGGATTCAGAATGGCGTCGA | 0.809 | 0.0898 | 0.376 | 0.668 | 0.485 | 0.871 | 1.01 | 0.8 | 0.42 |
| GTACCAAGGTGAACAGGTCGTTGATGAGTAGGCG | 1.76 | 1.95 | 1.02 | -0.221 | 1.67 | 2.22 | 0.534 | 1.15 | 0.0817 |
| ATATGTAGGTTACATCCGGGTCATTCACGCTATG | 2.82 | 4 | 2.31 | 1.39 | 3.38 | 3.86 | 2.6 | 4.35 | 3.12 |
| TCTTGTAGATCAATAGAGGTTTAGAAAGTGCGCT | -0.294 | -0.0286 | -0.308 | 0.603 | 0.0167 | 0.294 | -0.767 | 0.618 | 0.0472 |
| TCAAGTTGGTCAAAGGTCACACACTCGAAATGCG | 5.19 | 7.2 | 6.47 | 2.15 | 8.37 | 4.16 | 1.86 | 5.58 | 2.4 |
| AGAATGAGGGTATACGTAGATCAGGGAAGAAAGT | 0.451 | 0.26 | 0.277 | 0.799 | 0.262 | 0.252 | 0.0652 | 0.239 | 0.45 |

| Sequence | PBM binding z-score [1] | PBM binding z-score [2] | PBM binding z-score [3] | PBM binding z-score [4] | PBM binding z-score [5] | PBM binding z-score [6] | PBM binding z-score [7] | PBM binding z-score [8] | PBM binding z-score [9] |
| --- | --- | --- | --- | --- | --- | --- | --- | --- | --- |
| ATCTCTAGGTAAAGATAGTTCATTGAATGCAAAT | 1.46 | 1.01 | 0.983 | 0.467 | 0.854 | 1.28 | 0.302 | 2.07 | 1.98 |
| TCAGGCAGGTGAAGGTAACTCAGGTACGCAGTCG | 0.705 | 0.13 | -0.00372 | 0.635 | 0.357 | 1.52 | 0.723 | 0.269 | 0.051 |
| CCGACTGGGGCATAAGATTACCATAAGCCAGCCC | -0.156 | -0.0949 | 0.359 | -0.222 | -0.0512 | -0.577 | -0.917 | -0.534 | -0.442 |
| CGTCCAAGGTCGGAGAGGTCAGTGAATGCCGAGT | 4.01 | 4.23 | 4.66 | 2.06 | 3.74 | 3.34 | 1.31 | 6.04 | 3.93 |
| AGTCAAAGTTCAGGCCGAGGTAACGTAAAGCACG | 3.34 | 5.07 | 4.99 | 3.1 | 2.85 | 3.78 | 1.3 | 3.01 | 2.53 |
| AGTCAAAGTTCATCTAGGTGACGTAAGATATGCT | 3.92 | 5.42 | 5.9 | 4.62 | 4.44 | 3.16 | 0.193 | – | 4.86 |
| CTCGGAAGGTCGGTTGAGGTGAGTATACGGATAA | 1.62 | 1.28 | 1.86 | 0.318 | 0.83 | 4.59 | 1.32 | 1 | 0.205 |
| CCTGCTAGGTCAATGGTCCGCTAAAGCAGCTCGC | 2.71 | 3.34 | 3.91 | 1.71 | 1.57 | 2.19 | 0.549 | 0.759 | -0.203 |
| CGGCAAAGTTCAAGGTAACGTAACAGAAAGCAGC | 3.52 | 5.32 | 6.01 | 4.49 | 4.62 | 2.79 | 0.581 | 3.52 | 2.71 |
| TCTAGTTGGTCACGGAGGTCACACATGACGGGTA | 4.7 | 4.74 | 4.94 | 1.1 | 4.96 | 3.73 | 2.5 | 5.83 | 3.54 |
| CTCGAAAGGTCGGTTGAGGTGAGTCTACGGATAA | 2.36 | 2.73 | 2.99 | 1.03 | 2.34 | 5.01 | 1.58 | 2.45 | 0.44 |
| ACTATGAGTTGAGACGAGGGCAACCGATAGGTTG | 1.27 | 1.15 | 1.14 | 0.701 | 0.821 | 3.63 | 0.024 | 1.9 | 0.979 |
| CAGCCTAGGTCAGGGCTAGTATAGGAGGAACGTT | 2.38 | 2.93 | 3.76 | -0.422 | 1.49 | 1.82 | 0.321 | -0.00307 | -0.179 |
| ACAGACAGGTGAGTGAAGGTAACTGAGCTGGACG | 0.0356 | 0.592 | 0.479 | -0.622 | 0.511 | 1.75 | -0.353 | -0.202 | -0.218 |
| TAGCCTAGGTCATTGGGCCAGCATAGTACGCATC | 2.94 | 3.88 | 4.34 | 1.49 | 3.01 | 2.76 | 0.613 | – | 0.817 |
| GGAACGAGGGCAAAGTTGATTGCATCTGTCGACG | 1.13 | 1.89 | 1.34 | 2.7 | 1.76 | 1.36 | -0.0538 | 1.34 | 1.55 |
| GCTAGCAAGCCATTTGGGTCACTCAATGACGGGC | 1.36 | 0.373 | 0.621 | -0.364 | 0.56 | 1.51 | 0.353 | -0.0244 | -0.322 |
| ACTTACGGGTCAACGAGGTTATAGCTCGCGTATA | 3.51 | 5.67 | 5 | 2.85 | 5.91 | 4.18 | 1.02 | 7.8 | 3.7 |
| ACTAGCAGGCCAAGGGTCACACAAGATTAGTCCG | 4.06 | 4.6 | 4.2 | 0.3 | 4.68 | 3.16 | 0.442 | 3.53 | 1.42 |
| TCTATTAGTTGATTGGGGCAACCGAAACAGCGGA | 0.682 | 0.564 | 0.336 | 1.34 | 0.882 | 0.545 | 0.527 | 0.952 | 0.77 |
| CCTTACGGATCACTCCAGGTTATAGCATCGGAGT | 0.563 | 0.297 | 0.583 | 0.552 | 0.224 | 3.06 | 0.842 | 0.59 | 0.677 |
| AGAATGAGGTTATTCGTAGATCAGGGAAGAAAGT | 0.677 | 1.86 | 0.782 | 2.5 | 2.29 | 2.32 | 0.475 | 1.78 | 1.07 |
| CTACCAAGGTGAACAAGGTCGTTGTTTACTATTC | 1.97 | 1.78 | 1.27 | 1.63 | 1.9 | 3.23 | 1.76 | 6.2 | 2.16 |
| CGTCCAAGGTCAACGTCAGTGAAAGAGACTCGAA | 3.98 | 6.3 | 7.13 | 3.49 | 6.13 | 4.04 | 2.55 | 4.05 | 1.8 |
| TAGTCTAGGTCATTGGGCCAGTATAGTACGCATC | 3.08 | 3.92 | 4.79 | 1.95 | 3.26 | 3.32 | 1.55 | 2.5 | 1.87 |
| CCTCGGAGGACAGAAGGTCAGAGATGTCCGCTTT | 3.39 | 3.26 | 3.21 | -0.0318 | 1.74 | 2.05 | -0.116 | 1.28 | 0.382 |
